# Out of some 3,600 compounds screened, about 900 (25%) were called active. Only a sample is shown. Entries with a potency or affinity are not part of this list. Unmarked numbers belong to inactive results. How the calls were made is not given here.
# Target: Protein Tat (Human immunodeficiency virus type 1 group M subtype B (isolate HXB2)) (UniProt P04608)
# Assay: HIV-1 Tat–TAR interaction blockers – biochemical, fluorescence polarization, FAM-labeled TAR RNA, counter-screen for Vif-APOBEC3G degradation inhibitor project, dose response (AID 1117361)
# Conditions: Tat-TAR RNA binding; series mostly up to 100 µM; inhibition: at the top concentration
Structure (SMILES),inhibition,outcome
CC[n+]1c(/C=C2\C=C(C)CC(C)(C)C2)sc2ccccc21,9.02%,–
CCC(C)NC(=O)CSc1ccc(S(=O)(=O)N2CCN(Cc3ccccc3)CC2)cn1 (stereo unspecified),–,inactive
Cc1csc(NC(=O)CCSCCc2ccccn2)n1,–,inactive
CCOc1ccc(NC(=S)/C(=C(\[O-])c2ccc(C)c([N+](=O)[O-])c2)[n+]2ccccc2)cc1,16.2%,–
C=C(C)COc1ccc2c(C)c(C)c(=O)oc2c1OCC(=C)C,3.38%,–
COc1ccc(NC(=O)CN(C)S(=O)(=O)c2ccc3c(c2)CCC(=O)N3)c(OC)c1,3.38%,–
Cn1c(SCC(=O)N2CCCC2)nc2ccccc2c1=O,–,inactive
CCC(Sc1nc2c(c(=O)n1CC)SC(C)C2)C(=O)OC (stereo unspecified),4.05%,–
Cc1noc(NS(=O)(=O)c2ccc(NC(=O)CSc3nnc(-c4ccccc4)n3C3CCCCC3)cc2)c1C,–,inactive
CC(=O)NCCn1c(SCC(=O)Nc2ccc(C)cc2)nc2ccccc2c1=O,–,inactive
Cc1nc(NCc2ccccc2)c2cc[nH]c2n1,–,inactive
Cc1cc(C)n(CC(O)CN2c3ccccc3Sc3ccccc32)n1 (stereo unspecified),–,inactive
CC1CCCCN1Cc1ccc(N(C)C)cc1 (stereo unspecified),2.7%,–
O=C(Nc1ccccc1)c1ccc2nc(-c3ccco3)c(-c3ccco3)nc2c1,–,inactive
Cc1ccc(C(=O)Nc2cccnc2)cc1NC(=O)c1ccco1,–,inactive
O=C(NN=C1CCCC1)C(=O)Nc1cccc(C(F)(F)F)c1,–,inactive
O=C(Nc1cccc(C(F)(F)F)c1)c1cccnc1NCCc1ccccc1,–,inactive
COC(=O)C1=C(C)Nc2ncnn2C1c1ccc(OC(=O)c2ccccc2)cc1 (stereo unspecified),7.43%,–
CC(=O)c1ccccc1NC(=O)COC(=O)CN1C(=O)C2CCCCC2C1=O (stereo unspecified),3.3%,–

Structure (SMILES),inhibition,outcome
COCCn1c(-c2ccc(OC)cc2)nc2ccccc21,–,inactive
N#Cc1cn(CCOc2ccccc2F)c2ccccc12,–,inactive
Cc1ccc(C(=O)N2c3ccc(F)cc3CCC2C)o1 (stereo unspecified),10.9%,–
COC(=O)COc1ccc(S(=O)(=O)NCc2ccco2)cc1Cl,0.68%,–
CC(Cc1c[nH]c2ccccc12)C(=O)NCc1ccco1 (stereo unspecified),5.68%,–
CN(C)CCNc1oc(COc2ccc(Cl)cc2)nc1C#N,11.6%,–
O=C(NNC(=O)c1cc(OCC(F)(F)F)ccc1OCC(F)(F)F)c1cccc(C(F)(F)F)c1,–,inactive
Cc1cc(-n2c(C)cc(C(=O)COC(=O)CN=C3NS(=O)(=O)c4ccccc43)c2C)no1,11.5%,–
COC(=O)C1(C(=O)OC)NOC2C(=O)N(c3ccccc3)C(=O)C21 (stereo unspecified),0.68%,–
O=C1CCCC2=C1C(c1ccsc1)CC(=O)N2c1ccccc1 (stereo unspecified),7.43%,–
COc1ccc(OCCOC(=O)c2cc(S(=O)(=O)N3CCOCC3)c(Cl)cc2Cl)cc1,5.01%,–
O=C(c1cccc(S(=O)(=O)N2CCCC2)c1)N1CCOCC1,–,inactive
COc1ccc(CN2CCSCC2)cc1C,2.34%,–
O=C(O)c1cc(Nc2cc(Cl)c3nonc3c2[N+](=O)[O-])ccc1O,–,inactive
CCC(=O)OCCNc1cc(Sc2nc3ccccc3[nH]2)c2nonc2c1[N+](=O)[O-],8.25%,–
CN(CCO)c1cc(Sc2nc3ccccc3s2)c2nonc2c1[N+](=O)[O-],–,inactive
O=[N+]([O-])c1c(Nc2ccccc2O)cc(Cl)c2nonc12,–,inactive
C=CCSc1nnc(-c2ccc(Cl)cc2Cl)o1,–,inactive
O=C1N=NC2=C1c1c3ccccc3c(O)n1CC2,–,inactive

Structure (SMILES),inhibition,outcome
N#CC1=C(Nc2ccccc2)SC=C(c2ccc(Br)cc2)N=C1N1CCOCC1,18.2%,–
Cc1onc(-c2ccccc2Cl)c1C(=O)N1CCN(c2cccc(Cl)c2)CC1,–,inactive
COc1ccc(CC(=O)OCn2nnc3ccccc3c2=O)cc1,–,inactive
CC(NC(=O)CN(C)Cc1nc2ccccc2c(=O)[nH]1)c1ccccc1 (stereo unspecified),0.68%,–
Cc1ccc(CNC(=O)C2CCCN(S(=O)(=O)c3cnc[nH]3)C2)cc1 (stereo unspecified),–,inactive
COCCn1c(SCC(=O)N2CCC(C)CC2)nc2ccccc2c1=O,–,inactive
COc1ccc(/C=N/NC(=O)CNc2n[nH]c(=O)[nH]c2=O)cc1OC,28%,–
O=C(Nc1nc2n(n1)C(c1ccccc1)CC(c1ccc(Cl)cc1)N2)c1ccco1 (stereo unspecified),2.7%,–
COc1cccc(-c2nc3cc(C)ccc3o2)c1,4.73%,–
Cc1nc2nc(-c3ccccc3)cn2nc1C,20.9%,–
CON(c1nc(N(C)C)nc(N(C)C)n1)S(=O)(=O)c1ccccc1Cl,1.35%,–
O=S(=O)(c1ccc(Cl)s1)N1CCN(Cc2ccccc2)CC1,8.11%,–
O=C(Cn1nc(-c2ccc(Cl)cc2)ccc1=O)NCc1ccc2c(c1)OCO2,–,inactive
CC1CCN(Cc2cnc(Cl)s2)CC1,4.05%,–
CCCCSc1nc2sc3c(c2c(=O)[nH]1)CCC3,–,inactive
CCn1c(SCC(=O)OC)nc2sc3c(c2c1=O)CCC3,1.67%,–
Cc1nn(C)cc1CNC(=O)C1C2CCC(C2)C1C(=O)O (stereo unspecified),–,inactive
CCN1C(=O)CS/C1=C(\C#N)S(=O)(=O)c1ccccc1,–,inactive
